High-throughput results (PubChem)
GLP-1R agonist: qHTS of GLP-1 Receptor Agonists; Glucagon-like peptide 1 receptor (Homo sapiens), P43220; HEK293 GLP-1R CRE-luciferase, luminescence, 4-6 h; cells express a hypersensitive GLP-1R form; Potency, µM (top dose mostly 45.6 µM), without a hit: top-dose activation, hits mostly activators; hit rate 0.007% among 380,000; further: potency means the concentration at half of the fitted maximal effect; % of control where 0% means no effect
Target sequence (P43220 whole entry, looked up): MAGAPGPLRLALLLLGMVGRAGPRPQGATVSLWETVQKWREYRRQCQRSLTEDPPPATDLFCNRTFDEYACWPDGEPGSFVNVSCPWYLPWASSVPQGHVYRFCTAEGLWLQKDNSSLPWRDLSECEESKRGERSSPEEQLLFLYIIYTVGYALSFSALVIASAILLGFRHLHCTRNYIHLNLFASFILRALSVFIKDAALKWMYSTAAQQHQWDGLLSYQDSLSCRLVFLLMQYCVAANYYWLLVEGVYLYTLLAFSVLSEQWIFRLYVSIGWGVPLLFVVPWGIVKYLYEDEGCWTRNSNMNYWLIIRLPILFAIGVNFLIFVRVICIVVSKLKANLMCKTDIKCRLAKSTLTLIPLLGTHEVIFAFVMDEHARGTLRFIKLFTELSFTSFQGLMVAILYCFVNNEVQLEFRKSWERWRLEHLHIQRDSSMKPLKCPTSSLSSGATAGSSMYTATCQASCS
GLP-1R inv ag: qHTS of GLP-1 Receptor Inverse Agonists (Inhibition Mode); Glucagon-like peptide 1 receptor (Homo sapiens), P43220; HEK293 GLP-1R CRE-luciferase, luminescence, 24 h; GLP-1R form is constitutively active; Potency, µM (titrated, usually from 38.3 µM), for inactives: top-dose activity change, negative = inhibition, actives largely listed as inhibitors; hit rate 1.6% among 410,000; AID 624417, 2012; further: potency means the concentration at half of the fitted maximal effect; on the % scale 0 is the no-effect control and ±100 the full control effect; nearly all actives have a fitted effect of over 55% in size
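Inverse agonists were sought by their lowering of basal cAMP reporter luciferase output in HEK293 cells stably carrying constitutively active human GLP-1R, after 24 h compound treatment.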
ClpP mod: qHTS Assay for Activators of ClpP | hit rate 1.9% among 340,000 | AID 651965, 2013 | Potency, µM (series often up to 57.5 µM), without a hit: top-dose activity change, negative = active | purified B. subtilis ClpP, FRET peptide cleavage, 20 min; active means well fitted falling curve with a large enough effect; inconclusive means small, poorly fitted or top-dose-only effect; inactive means no such curve, though single readings can be large or run the other way; further: potency means the concentration at half of the fitted maximal effect; the source files actives as falling curves though it sought activators and does not explain the sign; nearly all actives have a fitted effect of over 65% in size
Target sequence (P80244 whole entry, looked up): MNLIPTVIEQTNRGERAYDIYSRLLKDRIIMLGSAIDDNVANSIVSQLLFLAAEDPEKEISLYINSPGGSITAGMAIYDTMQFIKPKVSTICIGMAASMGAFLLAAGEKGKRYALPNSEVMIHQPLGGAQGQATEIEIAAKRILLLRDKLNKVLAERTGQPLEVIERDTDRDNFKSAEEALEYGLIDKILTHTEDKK
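Purified B. subtilis ClpP, 10 microg/mL final in Tris/HCl pH8 with KCl, BSA, glycerol and Tween-20, cleaved an Abz/nitrotyrosine-quenched decapeptide. Fluorescence (ex 320, em 430) was read at 0 and 20 min at room temperature. Delta was normalized to 5.8 microM ADEP and DMSO/no-enzyme controls.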
DRD3 antagonist: qHTS of D3 Dopamine Receptor Antagonist: qHTS; max response, negative = inhibition, %; hit rate 2.5% among 360,000; D3R cells, DiscoveRx beta-arrestin luminescence, antagonist mode; hits give low values; in the data active means max response below about -50%; inconclusive means no clear call, values can overlap the other calls; further: on the % scale 0 is the no-effect control and ±100 the full control effect
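Cells expressing the human receptor were seeded at 1500 cells/well, incubated overnight at 37 degrees C in 5% CO2, then exposed to library compounds with dopamine controls for 90 minutes at 37 degrees C before luminescent detection.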
GLP1R cytotox: qHTS of GLP-1 Receptor Inverse Agonists: Cytotox Screen; hit rate 0.13% among 410,000; HEK293 cAMP-luciferase reporter cells, luminescence, 24 h; Potency, µM (series often up to 38.3 µM), without a hit: at the top dose activity change, negative = inhibition, actives largely listed as inhibitors;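 further: loss of luciferase light is scored as toxicity; potency means the concentration at half of the fitted maximal effect; on the % scale 0 is the no-effect control and ±100 the full control effect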
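A 23 nL compound transfer followed 12 hours of cell culture at 37 deg C; exposure then lasted 24 hr. Luciferase assay detection reagent was dispensed and plates read for luminescence after a 12 min room-temperature wait.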
DRD3 agonist: qHTS of D3 Dopamine Receptor Agonist: qHTS; D(3) dopamine receptor (Homo sapiens), P35462; D3R DiscoveRx beta-arrestin cells, luminescence, 90 min; max activation, %; hit rate 0.58% among 410,000; AID 652048, 2013; in the data active means max activation above about 30%; further: 0% is about no effect
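Cells at 1500/well, incubated overnight, then treated with pinned compounds (dopamine as control) for 90 min at 37 degrees C. DiscoveRx reagent added for 30 - 60 minutes at room temperature; luminescence read.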
* = called active by the depositor; ? = inconclusive; / = no result given; ! = not confirmed by another sample. The list is not random: actives were taken first. Their share in the collection is about 5.7%. Unless noted, the call rests on the fitted dose curve; in most records, active means well fitted curve in the direction sought with a large enough effect; inconclusive means small, poorly fitted or top-dose-only effect, or another doubt; inactive means no such curve, though single readings can be large; an effect the other way counts as inactive or inconclusive.

SMILES	GLP-1R agonist	GLP-1R inv ag	ClpP mod	DRD3 antagonist	GLP1R cytotox	DRD3 agonist
Cc1cc(N2CCN(c3ccc(C(F)(F)F)cc3[N+](=O)[O-])CC2)c2ccccc2n1	-1%	7.9µM*	1%	0	?	1
CCCCCCCCCC[n+]1cccc2cc(Cl)ccc21	/	/	-3%	/	/	/
CC(=O)c1ccc(NC(=O)Cn2cc(S(=O)(=O)Cc3cccc(Cl)c3)c3ccccc32)cc1	/	10µM*	1%	/	?	-8
O=C(Nc1cccc(Cl)c1)C1C2CCC3C(CCC21)C3(Cl)Cl (centres undefined)	-9%	5.6µM*	-28%	16	-35%	3
C[C@H](O)[C@@H]1C(=O)N2CCc3c([nH]c4ccccc34)[C@@H]2C[C@@H]1N(C)C(=O)Nc1cc(Cl)cc(Cl)c1	-6%	10µM*	4%	?	-10%	-9
Clc1ccccc1NN=Cc1ccccn1	5%	4µM*	-4%	-26	-16%	-13
CCCOc1ccc(F)cc1-c1cc(C(=O)NCc2ccccc2)[nH]n1	16%	?	-8%	-99*	-4%	-19
Cc1cc(Cl)cc(Cl)c1OCCOc1cccc2cccnc12	1%	8.9µM*	-24%	0	-24%	-1
O=[N+]([O-])c1ccc(N2CCN(C(=S)NCc3ccc(Cl)cc3)CC2)cc1	4%	?	3%	-53*	-5%	-3
Cc1ccc(S(=O)(=O)N2CCN(CC3CC4C=CC3C4)CC2)cc1 (centres undefined)	7%	?	/	-25	0%	-8
CCN1CCN(CC(=O)Nc2nc3ccc(OC)cc3s2)CC1	7%	-30%	-4%	-66*	76%	-1
CCOC(=O)C1CCN(C(=O)c2cc3ccc4cccnc4c3[nH]2)CC1	/	1%	-1%	/	-2%	-11
CC(C)(C)c1ccc(/C=N/N2CCN(c3ccccn3)CC2)cc1	8%	-11%	/	-6	7%	30*
CN(C)C(CNC(=O)C1CCN(S(=O)(=O)c2cc(Cl)ccc2Cl)CC1)Cc1ccccc1 (centres undefined)	11%	-16%	1%	-21	19%	-8
CCOC(=O)c1ccc(-c2ccc(/C=N/NC(=O)CN(c3ccccc3Br)S(C)(=O)=O)o2)cc1	-2%	43%	18µM*	25	3%	11
CCCN1CNc2c(c(=O)[nH]c(=S)n2Cc2ccc(OC)c(OC)c2)C1	/	/	-2%	/	/	/
CCOc1ccc(-c2nnc(NC(=O)C3CCCC3)o2)cc1	0%	6%	/	-105*	-1%	-6
CS(=O)(=O)Cc1ccc(C(=O)NC2CCN(Cc3ccccc3)C2)cc1 (centres undefined)	5%	4%	/	0	2%	-15
CCN(CC)C(=O)C1=C(C)N(Cc2ccc(F)cc2)C(=O)C(CC(=O)NC(c2ccccc2)c2ccccc2)C1 (centres undefined)	4%	11µM*	2%	-14	-27%	-2
Cc1cc[n+]2c3c(cccc13)CCC2	2%	-22%	25µM*	22	-19%	-2
Cc1sc2nc(C3CC3)nc(SCC(=O)N3CC(=O)Nc4ccccc43)c2c1C	2%	3%	-1%	34	?	8
CCNC(=O)NC(=O)C(C)OC(=O)c1oc2ccc(OC)cc2c1C (centres undefined)	-1%	0%	32µM*	10	1%	1
CCC(Sc1nc2nccnc2c(=O)n1Cc1ccc(Cl)cc1)C(=O)NC1CCCCC1 (centres undefined)	/	3%	-4%	/	2%	-9
CN(C)c1ccc(-c2nc(-c3cccs3)c(-c3cccs3)[nH]2)cc1	/	?	11µM*	/	-14%	-22
O=C(N/N=C/c1ccc(Cl)c([N+](=O)[O-])c1)c1cc(-c2ccc3c4c(cccc24)CC3)n[nH]1	11%	-8%	/	-58*	-1%	-15
SMILES	GLP-1R agonist	GLP-1R inv ag	ClpP mod	DRD3 antagonist	GLP1R cytotox	DRD3 agonist
Cc1c(C(=O)NCc2ccoc2)oc2ccc3c(c12)C(=O)CC(C)(C)O3	22%	-10%	28µM*	14	20%	-9
Cc1ccc(S(=O)(=O)N2CCC(C(=O)Nc3ccc4c(c3)COC4=O)CC2)cc1	2%	0%	-4%	-65*	7%	-1
FC(F)(F)c1cccc(CNc2ncccc2-c2nc3cc(Cl)ccc3o2)c1	-2%	3%	32µM*	-28	3%	2
Cc1ccc(C(=O)Nc2nc(-c3ccccc3)c(-c3ccccc3)o2)cc1	1%	?	/	-85*	-13%	-21
COc1ccc(-c2nc(NC(=O)CSc3nnc(C)s3)ns2)cc1	-10%	-2%	18µM*	6	6%	6
O=C1CC(SC(=Nc2ccccc2)Nc2ccccc2)C(=O)N1c1ccc(Cl)cc1 (centres undefined)	-21%	1%	2%	48	-3%	7
CCN1CCN(CC(=O)Nc2sc3c(c2C#N)CCC(C)C3)CC1 (centres undefined)	3%	2µM*	-1%	0	-9%	-2
CCN(CC)S(=O)(=O)c1ccc(NC2CCN(Cc3ccccc3)CC2)nc1	12%	?	/	-20	-11%	-14
O=C(O)C1CCN(S(=O)(=O)c2ccc(N3CCCC3C(=O)O)c([N+](=O)[O-])c2)CC1 (centres undefined)	-2%	1%	-3%	-82*	-15%	-20
Cc1nn(C(=O)c2ccccc2)c(C)c1S(=O)(=O)N1CCOCC1	-1%	14%	0%	/	-2%	-20
Cc1c(C(=O)OCC(=O)N(C)C2CCS(=O)(=O)C2)oc2ccc(Br)cc12 (centres undefined)	9%	-4%	-5%	0	-34%	1
COc1ccc2oc(C(=O)OCC(=O)N3CCCC3=O)c(C)c2c1	7%	8%	?	-1	1%	-6
O=C(Nc1nnc(-c2ccc(Cl)cc2)o1)c1nc2ccccc2s1	2%	-9%	-3%	-74*	3%	-9
CCc1ccccc1N1C(=O)N(Cc2cc(=O)n3ccccc3n2)c2ccccc2S1(=O)=O	0%	-15%	4%	/	-10%	-11
CCOC(=O)c1c(S(=O)(=O)N2CCC(C(=O)NCc3cccc(OC)c3)CC2)c(C)n(C)c1C	/	-3%	0%	/	-3%	-3
O=C1c2[nH]c3ccccc3c2CC1N1C(=O)c2ccccc2C1=O (centres undefined)	2%	13%	1%	26	3%	2
OC(c1ccc(-c2ccccc2)cc1)c1ncc(-c2ccc(F)cc2)[nH]1 (centres undefined)	-6%	?	1%	-7	?	-8
CC(=O)NC(c1cccc([N+](=O)[O-])c1)c1c(OC(C)=O)ccc2ccccc12 (centres undefined)	-1%	?	0%	-68*	-21%	-7
Cc1ccc2nc(-c3ccco3)c(CC3CCCCC3)n2c1	7%	-6%	4%	17	-7%	-4
CCOC(=O)c1c(-c2cccs2)csc1NC(=O)CC(C)C	1%	?	-13%	-1	3%	-2
